Results reported in PubChem BioAssay (NCI).
About 79,000 compounds went through this panel and 15% of them were active in at least one assay; those are over-represented in the sample as a whole. The source made the active and inactive calls. Cut-off read from the data, not from the text of the source: active = growth inhibition above about 70%; inactive = the rest.

Key:
[1] = NCI Yeast Anticancer Drug Screen. Data for the rad52 strain (AID 147);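 note: 0% = growth of vehicle-treated control cultures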; settings: S. cerevisiae rad52 mutant growth inhibition, stronger effect = higher value
In short: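 Read-out: growth inhibition versus vehicle-treated controls. Cells were a DNA repair-deficient yeast strain treated with compounds.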

[2] = NCI Yeast Anticancer Drug Screen. Data for the wt1 strain (AID 149);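 note: 0% = growth of vehicle-treated wt1 cultures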; settings: S. cerevisiae wt1 strain (SPY 50644) growth inhibition, stronger effect = higher value
In short: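 Yeast wt1 strain exposed to compounds; growth inhibition measured relative to vehicle-treated controls.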

[3] = NCI Yeast Anticancer Drug Screen. Data for the rad50EPP+ strain (AID 151);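 note: 0% = growth of vehicle-treated control cultures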; settings: S. cerevisiae rad50 mutant strain, stronger effect = higher value
In short: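 Growth inhibition read against vehicle controls in rad50EPP+ yeast, a strain altered in DNA damage repair, after compound exposure.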

[4] = NCI Yeast Anticancer Drug Screen. Data for the mgt1 strain (AID 153); settings: S. cerevisiae mgt1 mutant growth inhibition, stronger effect = higher value
In short: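 mgt1 yeast grown with test compound; read-out is growth inhibition versus vehicle-treated cultures.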

[5] = NCI Yeast Anticancer Drug Screen. Data for the rad50 strain (AID 155);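 note: 0% = growth of vehicle-only cultures of the same strain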; settings: S. cerevisiae rad50 strain growth inhibition, stronger effect = higher value
In short: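 Yeast carrying a defined DNA repair defect were exposed to test compounds, and growth was compared with vehicle-treated controls to give percent inhibition.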

[6] = NCI Yeast Anticancer Drug Screen. Data for the mec2-1 strain (AID 157); settings: S. cerevisiae mec2-1 strain, stronger effect = higher value
In short: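 Yeast mec2-1 mutant treated with compound. Readout: growth inhibition vs vehicle controls.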

[7] = NCI Yeast Anticancer Drug Screen. Data for the rad14 strain (AID 159);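 note: 0% = growth of vehicle-treated control cultures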; settings: S. cerevisiae rad14 strain growth inhibition, stronger effect = higher value
In short: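 Yeast cells carrying a defined DNA-repair defect were exposed to compounds, and growth inhibition was calculated relative to vehicle-treated control cultures.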

[8] = NCI Yeast Anticancer Drug Screen. Data for the sgs1 mgt1 strain (AID 161);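 note: 0% = growth of cultures given vehicle only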; settings: S. cerevisiae sgs1 mgt1 strain, stronger effect = higher value
In short: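 Mutant yeast exposed to compound; growth scored against vehicle-only wells.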

[9] = NCI Yeast Anticancer Drug Screen. Data for the CLN2oe strain (AID 163);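 note: 0% = growth of vehicle-only control cultures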; settings: S. cerevisiae CLN2oe strain, stronger effect = higher value
In short: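 Read-out: yeast growth inhibition, expressed relative to vehicle-only controls. The strain bears an engineered cell-cycle alteration.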

[10] = NCI Yeast Anticancer Drug Screen. Data for the cln2 rad14 strain (AID 165);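 note: 0% = growth equal to vehicle treated cultures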; settings: S. cerevisiae cln2 rad14 strain, stronger effect = higher value
In short: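 cln2 rad14 yeast strain; compound exposure; growth inhibition read vs vehicle controls.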

[11] = NCI Yeast Anticancer Drug Screen. Data for the bub3 strain (AID 167); settings: S. cerevisiae bub3 mutant strain, stronger effect = higher value
In short: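 Compounds were applied to a genetically altered yeast strain carrying a cell-cycle control defect. Growth inhibition was scored against vehicle-treated controls.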

[12] = NCI Yeast Anticancer Drug Screen. Data for the wt2 strain (AID 169);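 note: 0% = growth of vehicle-treated yeast cultures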; settings: S. cerevisiae wt2 strain growth inhibition, stronger effect = higher value
In short: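 Read-out: growth inhibition versus vehicle-treated control cultures after compound exposure of the yeast strain.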

[13] = NCI Yeast Anticancer Drug Screen. Data for the mlh1 strain (AID 171);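 note: 0% = growth of vehicle-treated control cultures of the same strain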; settings: S. cerevisiae mlh1 strain growth inhibition, stronger effect = higher value
In short: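 Read-out: growth inhibition versus vehicle controls. Strain: engineered yeast with a defined DNA repair or cell cycle defect, compound-treated.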

[14] = NCI Yeast Anticancer Drug Screen. Data for the sgs1 strain (AID 173);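 note: 0% = growth of vehicle-only control cultures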; settings: S. cerevisiae sgs1 mutant, stronger effect = higher value
In short: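 Read-out: yeast growth inhibition relative to vehicle controls, following compound exposure of a strain with a defined DNA repair/cell cycle alteration.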

[15] = NCI Yeast Anticancer Drug Screen. Data for the mlh1 rad18 strain (AID 175); settings: S. cerevisiae mlh1 rad18 strain growth inhibition, stronger effect = higher value
In short: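 Yeast w/ defined DNA-repair lesions; compound exposure; growth vs vehicle controls → % inhibition.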

[16] = NCI Yeast Anticancer Drug Screen. Data for the rad18 strain (AID 177); settings: S. cerevisiae rad18 mutant growth inhibition, stronger effect = higher value
In short: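 Readout: growth inhibition vs vehicle controls. Cells: genetically altered yeast strain, DNA repair defect.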

[17] = at 5.0 µM (retest, dose inferred, filed as 0.5)
[18] = at 50.0 µM (retest, dose inferred, filed as 5.0)

Measured: growth inhibition

Cc1ccc(S(=O)(=O)NCCSS(=O)(=O)c2ccc(C)cc2)cc1
inactive: [1]; at 1.2 µM 18% | [1]; at 3.7 µM 31% | [1]; at 11.0 µM 38% | [2]; at 1.2 µM 6% | [2]; at 3.7 µM 8% | [2]; at 11.0 µM 28% | [3]; at 1.2 µM -14% | [3]; at 3.7 µM 6% | [3]; at 11.0 µM 64% | [4]; at 1.2 µM -13% | [4]; at 3.7 µM -8% | [4]; at 11.0 µM 3% | [5]; at 1.2 µM 9% | [5]; at 3.7 µM 6% | [5]; [17] 36% | [5]; at 11.0 µM 17% | [6]; at 1.2 µM -2% | [6]; at 3.7 µM -13% | [6]; [17] -24% | [6]; at 11.0 µM 7% | [7]; at 1.2 µM -10% | [7]; at 3.7 µM -15% | [7]; at 11.0 µM -6% | [8]; [17] 7% | [9]; at 1.2 µM -29% | [9]; at 3.7 µM -16% | [9]; at 11.0 µM -6% | [10]; [17] 20% | [11]; at 1.2 µM -14% | [11]; at 3.7 µM -29% | [11]; [17] 30% | [11]; at 11.0 µM -4% | [12]; at 1.2 µM -14% | [12]; at 3.7 µM -17% | [12]; at 11.0 µM -1% | [13]; at 1.2 µM -27% | [13]; at 3.7 µM -34% | [13]; at 11.0 µM -14% | [14]; at 1.2 µM 20% | [14]; at 3.7 µM 21% | [14]; at 11.0 µM 45% | [15]; [17] 10% | [16]; at 1.2 µM -2% | [16]; at 3.7 µM 6% | [16]; at 11.0 µM 12%
active: [1]; at 33.0 µM 98% | [1]; at 100.0 µM 95% | [2]; at 33.0 µM 99% | [2]; at 100.0 µM 95% | [3]; at 33.0 µM 91% | [3]; at 100.0 µM 96% | [4]; at 33.0 µM 98% | [4]; at 100.0 µM 94% | [5]; at 33.0 µM 98% | [5]; [18] 95% | [5]; at 50.0 µM 88.7% | [5]; at 100.0 µM 93% | [6]; at 33.0 µM 98% | [6]; [18] 96% | [6]; at 50.0 µM 93% | [6]; at 100.0 µM 96% | [7]; at 33.0 µM 98% | [7]; at 100.0 µM 92% | [8]; [18] 95% | [8]; at 50.0 µM 91% | [9]; at 33.0 µM 96% | [9]; at 100.0 µM 93% | [10]; [18] 96% | [10]; at 50.0 µM 87.2% | [11]; at 33.0 µM 98% | [11]; [18] 97% | [11]; at 50.0 µM 88.8% | [11]; at 100.0 µM 94% | [12]; at 33.0 µM 97% | [12]; at 100.0 µM 94% | [13]; at 33.0 µM 98% | [13]; at 100.0 µM 94% | [14]; at 33.0 µM 99% | [14]; at 100.0 µM 96% | [15]; [18] 95% | [15]; at 50.0 µM 88.7% | [16]; at 33.0 µM 99% | [16]; at 100.0 µM 94%
